Most compounds without a hit are left out; they make up all but 31% or so of the library.
CYP2C19 activ: activators of human cytochrome P450 2C19 | recombinant CYP2C19, luciferin-H EGE luminescence; active compounds read high; 0 = fully inhibited enzyme, 1 = untreated enzyme | activation factor at 5 µM | 96,000 tested, under 10 active | AID 1025;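 active means activation factor of at least 2 at 5 µM in the primary screen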;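 further: 0 = wells with 2.5 mM tranylcypromine and 1 = vehicle-only wells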
Target sequence (P33261 whole entry, looked up): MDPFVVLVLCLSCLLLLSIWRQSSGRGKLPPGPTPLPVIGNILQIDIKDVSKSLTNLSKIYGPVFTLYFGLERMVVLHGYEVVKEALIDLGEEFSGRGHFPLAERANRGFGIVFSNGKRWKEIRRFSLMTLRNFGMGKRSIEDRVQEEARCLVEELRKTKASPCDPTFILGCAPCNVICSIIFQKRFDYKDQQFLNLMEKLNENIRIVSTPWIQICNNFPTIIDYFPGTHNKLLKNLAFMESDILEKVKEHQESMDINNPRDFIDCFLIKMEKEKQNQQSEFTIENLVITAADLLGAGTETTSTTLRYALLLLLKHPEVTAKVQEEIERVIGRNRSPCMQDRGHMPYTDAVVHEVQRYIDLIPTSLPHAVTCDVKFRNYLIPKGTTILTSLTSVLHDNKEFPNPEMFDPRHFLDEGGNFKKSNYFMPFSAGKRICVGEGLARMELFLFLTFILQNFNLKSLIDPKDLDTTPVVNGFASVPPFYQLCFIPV
CYP2C19 inh: inhibitors of human CYP2C19 | P33261 | CYP2C19 Supersomes, luciferin-H EGE luminescence, 30 min | inhibition, % at 5 µM | 96,000 tested, 21% active | AID 778;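 active means CYP2C19 inhibition above a set limit at 5 µM in the primary screen, cut at about 50% in these data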;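 further: plate controls were negative control wells for no effect and 2.5 mM tranylcypromine positive control for full effect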
PLAP activator: human PLAP activation; P05187; purified PLAP enzyme, luminescent substrate read-out; active compounds read high; activation fold at 20 µM; 96,000 tested, 1.2% active; in the data active means activation fold above about 2
CYP2C9 activ: increases human cytochrome P450 2C9 activity; recombinant CYP2C9, luciferin-H conversion, luminescence; active compounds read high; factor 1 = untreated enzyme, 0 = blocked; P11712; 96,000 tested, 1.4% active; activation factor at 5 µM;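 active means activation factor of 2 or more for CYP2C9 at a 5 µM dose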;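 further: 0 = sulfaphenazole-blocked wells and 1 = vehicle-only wells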
CYP2C9 inhib: blocks human cytochrome P450 2C9 | P11712 | inhibition, % at 5 µM | CYP2C9 Supersomes, luciferin-H conversion, luminescence | 96,000 tested, 20% active;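 active means blocking of liver enzyme CYP2C9 beyond about 50% at 5 µM, limit read from the data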
Starred values were filed as active, the others as inactive.

`COc1cccc(C2(CSc3nnc(-c4cc(OC)c(OC)c(OC)c4)o3)OCCO2)c1` gave CYP2C19 activ 0.2, CYP2C19 inh 84*, PLAP activator 1.3, CYP2C9 activ 1.2 and CYP2C9 inhib -17.
For Cc1ccccc1NS(=O)(=O)c1cc(C(=O)N2CCc3ccccc3C2)ccc1C the results were CYP2C19 activ 0.5, CYP2C19 inh 54*, PLAP activator 1.1, CYP2C9 activ 0.3 and CYP2C9 inhib 67*.
For COc1ccc2c(Cl)c(C(=O)NN)sc2c1 the results were CYP2C19 activ 0.2, CYP2C19 inh 82*, PLAP activator 1, CYP2C9 activ 0.4 and CYP2C9 inhib 56*.
Screening Cc1nnc(NC(=O)CCC(=O)N2CCN(CCc3ccccc3)CC2)s1 returned CYP2C19 activ 1, CYP2C19 inh 2, PLAP activator 1.2, CYP2C9 activ 1 and CYP2C9 inhib 2.
COc1ccc(-c2nc(-c3ccccc3)c(-c3cc([N+](=O)[O-])ccc3C)[nH]2)cc1OC was read as CYP2C19 activ 0.7, CYP2C19 inh 30, PLAP activator 1.5, CYP2C9 activ 0.6 and CYP2C9 inhib 40.
For O=C1CCC(C(=O)O)(c2ccccc2)C1 (stereo not given) the results were CYP2C19 activ 1.2, CYP2C19 inh -16, PLAP activator 1, CYP2C9 activ 1 and CYP2C9 inhib -4.
Screening CCCOc1ccccc1NC(=O)/C=C/C(N)=O returned CYP2C19 activ 1, CYP2C19 inh 2, PLAP activator 1, CYP2C9 activ 1.1 and CYP2C9 inhib -14.
For COc1ccc(C(=O)CSc2nc3nc(C)cc(C)n3n2)cc1OC the results were CYP2C19 activ 0.5, CYP2C19 inh 46, PLAP activator 1.1, CYP2C9 activ 0.8 and CYP2C9 inhib 20.
N#Cc1cccc(-n2c(-c3ccccc3)nnc2-c2ccccc2)c1C#N was read as CYP2C19 activ 0.1, CYP2C19 inh 89*, PLAP activator 0.8, CYP2C9 activ 0.1 and CYP2C9 inhib 89*.
For COc1ccccc1CN1C(=O)CN(C2CCCCCC2)C(=O)C1c1ccc(F)cc1 (stereo not given) the results were CYP2C19 activ 0.4, CYP2C19 inh 57*, PLAP activator 0.9, CYP2C9 activ 0.6 and CYP2C9 inhib 44.
`Cc1nn(CC#N)c(=O)n1-c1cccc(F)c1` gave CYP2C19 activ 1.3, CYP2C19 inh -30, PLAP activator 0.8, CYP2C9 activ 1.3 and CYP2C9 inhib -34.
Screening Cc1c(CN(C)C(=O)c2sc3cc(Cl)ccc3c2Cl)cnn1C returned CYP2C19 activ 0.1, CYP2C19 inh 93*, PLAP activator 1.3, CYP2C9 activ 1.3 and CYP2C9 inhib -34.
Screening Cc1ccc(Nc2nc(Oc3ccc(OCc4ccccc4)nn3)nc(N3CCOCC3)n2)cc1 returned CYP2C19 activ 0.2, CYP2C19 inh 82*, PLAP activator 1, CYP2C9 activ 0.2 and CYP2C9 inhib 77*.
`COc1cc(/C=N/NC(=O)CSCc2ccc([N+](=O)[O-])cc2)cc(OC)c1OC` gave CYP2C19 activ 0.6, CYP2C19 inh 45, PLAP activator 1, CYP2C9 activ 0.4 and CYP2C9 inhib 57*.
Cc1ccc(NC(=O)N/C=C/c2ccco2)c(C)c1 was read as CYP2C19 activ 0.2, CYP2C19 inh 76*, PLAP activator 2.4*, CYP2C9 activ 0.4 and CYP2C9 inhib 61*.
Screening C=CCN1C(=O)C(O)(CC(=O)c2ccc(N)cc2)c2ccccc21 (stereo not given) returned CYP2C19 activ 0.4, CYP2C19 inh 60*, PLAP activator 1.1, CYP2C9 activ 1.1 and CYP2C9 inhib -11.
For O=C(CSc1nnc(CNC(=O)c2cccs2)o1)c1ccc(Cl)cc1 the results were CYP2C19 activ 0.9, CYP2C19 inh 14, PLAP activator 0.7, CYP2C9 activ 0.7 and CYP2C9 inhib 34.
Screening CCC12CN3CC(CC)(CN(C1)C3c1ccc(OC(C)C)cc1)C2=O (stereo not given) returned CYP2C19 activ 0.9, CYP2C19 inh 13, PLAP activator 1.4, CYP2C9 activ 0.8 and CYP2C9 inhib 20.
For CC1CCN(C(=O)c2cc3ccccc3o2)CC1 the results were CYP2C19 activ 0.1, CYP2C19 inh 86*, PLAP activator 0.9, CYP2C9 activ 0.8 and CYP2C9 inhib 22.
`CCCCC(CC)CNS(=O)(=O)c1ccc2c(c1)CCN2C(=O)CCC(=O)O` (stereo not given) gave CYP2C19 activ 1, CYP2C19 inh -1, PLAP activator 1.2, CYP2C9 activ 0.8 and CYP2C9 inhib 18.
`O=C(CSc1nnc(-c2ccccc2)n1-c1ccccc1)N1c2ccccc2Sc2ccccc21` gave CYP2C19 activ 1.1, CYP2C19 inh -6, PLAP activator 1, CYP2C9 activ 1.1 and CYP2C9 inhib -5.
CCn1c(SCC(=O)N2CCc3ccccc32)nnc1-c1c[nH]c2ccccc12 was read as CYP2C19 activ 0.9, CYP2C19 inh 7, PLAP activator 0.8, CYP2C9 activ 1 and CYP2C9 inhib 5.
Screening CC(NC(=O)CCSc1nc(-c2ccco2)cc(C(F)(F)F)n1)c1ccccc1 (stereo not given) returned CYP2C19 activ 0.5, CYP2C19 inh 53*, PLAP activator 1.1, CYP2C9 activ 0.5 and CYP2C9 inhib 47.
Cc1cc2c(cc1C)CSC(c1ccccc1OC(=O)C(C)C)SC2 was read as CYP2C19 activ 1, CYP2C19 inh -1, PLAP activator 1.2, CYP2C9 activ 1 and CYP2C9 inhib 5.
COc1ccc(Cl)cc1-n1c(C)cc(C=O)c1C was read as CYP2C19 activ 0.1, CYP2C19 inh 87*, PLAP activator 0.9, CYP2C9 activ 0.4 and CYP2C9 inhib 60*.
Screening CC(C)Nc1nc(NC(C)C)nc(Oc2ccc(OCc3ccccc3)nn2)n1 returned CYP2C19 activ 0.8, CYP2C19 inh 16, PLAP activator 1.7, CYP2C9 activ 0.8 and CYP2C9 inhib 18.
O=C1CCCc2[nH]nc(-c3cccnc3)c21 was read as CYP2C19 activ 1.1, CYP2C19 inh -12, PLAP activator 1.2, CYP2C9 activ 1.1 and CYP2C9 inhib -6.
Screening CC(=O)Nc1ccc(S(=O)(=O)N2CCc3ccccc3C2)cc1 returned CYP2C19 activ 0.3, CYP2C19 inh 65*, PLAP activator 0.9, CYP2C9 activ 1.6 and CYP2C9 inhib -58.
`Cc1cc(C)c2[nH]c(=O)c(CN(Cc3ccc4c(c3)OCO4)Cc3nnnn3C3CCCC3)cc2c1` gave CYP2C19 activ 0.2, CYP2C19 inh 84*, PLAP activator 1.6, CYP2C9 activ 0.1 and CYP2C9 inhib 91*.
`O=C(NC1CC1)c1cc(Cl)ccc1[N+](=O)[O-]` gave CYP2C19 activ 1, CYP2C19 inh 1, PLAP activator 0.9, CYP2C9 activ 1 and CYP2C9 inhib -4.
For O=c1c2ccccc2nc2n1C(CSCc1ccc(Cl)cc1Cl)CS2 (stereo not given) the results were CYP2C19 activ 0.4, CYP2C19 inh 64*, PLAP activator 0.9, CYP2C9 activ 0.8 and CYP2C9 inhib 22.
